Experimental data taken from PubChem BioAssay (NCATS).
Records with an inconclusive call do not appear. Activity calls are given as the source filed them. The call rests on the fitted dose curve; in most records, active means well fitted curve in the direction sought with a large enough effect; inconclusive means small, poorly fitted or top-dose-only effect, or another doubt; inactive means no such curve, though single readings can be large; an effect the other way counts as inactive or inconclusive.

How the values were obtained:
[1] = Quantitative High-Throughput drug screen in 47 multiple myeloma cell lines against the NCATS MIPE library collection: KMS12PE_JCRB cell viability assay (AID 1918972); further: nearly all actives have a fitted effect of over 30% in size
Method in brief: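 Relative luminescence from CellTiter-Glo served as the viability signal, referenced to DMSO-treated (100%) and cell-free medium (0%) controls. Treatment lasted 48 hours at 37C with 500 cells per well.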

[2] = Quantitative High-Throughput drug screen in 47 multiple myeloma cell lines against the NCATS MIPE library collection: KMS20_JCRB cell viability assay (AID 1918973); further: nearly all actives have a fitted effect of over 45% in size
Method in brief: (§1)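 CellTiter-Glo ATP luminescence gave viability after 48 h compound treatment at 37C of 500 multiple myeloma cells per well. Normalisation used DMSO-only wells as 100% and media-only wells as 0% viability; primary qHTS of approved and investigational drugs.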

[3] = Quantitative High-Throughput drug screen in 47 multiple myeloma cell lines against the NCATS MIPE library collection: KMS26_JCRB cell viability assay (AID 1918975); further: nearly all actives have a fitted effect of over 45% in size
Method in brief: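 Steps: seed 500 cells per well; pin-transfer MIPE 4.0 library; incubate 48 h at 37C, 5% CO2, humidified; add CellTiter-Glo, 5 min room temperature; read luminescence.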

[4] = Quantitative High-Throughput drug screen in 47 multiple myeloma cell lines against the NCATS MIPE library collection: MOLP8_DSMZ cell viability assay (AID 1918977); further: nearly all actives have a fitted effect of over 45% in size
Method in brief: (§2)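 Readout: median RLU from CellTiter-Glo after 5 min at room temperature. Preceding step was 48 h drug treatment of 500 cells/well at 37 °C, 5% CO2, with DMSO-only and media-only control wells.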

[5] = Quantitative High-Throughput drug screen in 47 multiple myeloma cell lines against the NCATS MIPE library collection: NCIH929_DSMZ cell viability assay (AID 1918978); further: nearly all actives have a fitted effect of over 35% in size
Method in brief: as §2

[6] = Quantitative High-Throughput drug screen in 47 multiple myeloma cell lines against the NCATS MIPE library collection: OCIMY1_PLB cell viability assay (AID 1918979); further: nearly all actives have a fitted effect of over 35% in size
Method in brief: as §2

[7] = Quantitative High-Throughput drug screen in 47 multiple myeloma cell lines against the NCATS MIPE library collection: MM1S_ATCC cell viability assay (AID 1918980); further: nearly all actives have a fitted effect of over 45% in size
Method in brief: as §2

[8] = Quantitative High-Throughput drug screen in 47 multiple myeloma cell lines against the NCATS MIPE library collection: MM1R_ATCC cell viability assay (AID 1918981); further: nearly all actives have a fitted effect of over 35% in size
Method in brief: as §2

[9] = Quantitative High-Throughput drug screen in 47 multiple myeloma cell lines against the NCATS MIPE library collection: MMM1_PLB cell viability assay (AID 1918976); further: nearly all actives have a fitted effect of over 35% in size
Method in brief: as §2

[10] = Quantitative High-Throughput drug screen in 47 multiple myeloma cell lines against the NCATS MIPE library collection: KMS21BM_JCRB cell viability assay (AID 1918974); conditions: ATP luminescence, 48 h; viability: at 45.8 µM (top of the series) unless noted
Method in brief: as §1

Measured: Potency
Potency means the concentration at half of the fitted maximal effect.

Cc1cnc(Nc2ccc(F)cc2Cl)nc1-c1c[nH]c(C(=O)N[C@H](CO)c2cccc(Cl)c2)c1
active: [1] 10.5 µM | [2] 3.32 µM | [3] 20.9 µM | [4] 23.5 µM | [5] 16.6 µM | [6] 26.4 µM | [7] 16.6 µM | [8] 16.6 µM

Cc1cccc(C=NNc2cc(N3CCOCC3)nc(OCCc3ccccn3)n2)c1
active: [1] 0.332 µM | [2] 6.62 µM | [3] 0.118 µM | [5] 14.8 µM | [7] 16.6 µM | [8] 6.62 µM

Cc1c(Cn2c(C)nc3c(C(=O)O)cc(N4CCOCC4)cc32)cccc1C(F)(F)F
active: [2] 0.0935 µM | [7] 0.0662 µM
inactive: [1] | [4] | [6]

CC=CC1=C(C(=O)O)N2C(=O)[C@H](NC(=O)[C@H](N)c3ccc(O)cc3)[C@@H]2SC1
inactive: [1] | [4] | [8]
active: [2] 26.4 µM

CCN1CCN(CC(=O)Nc2ccc(-c3cccc4c(=O)cc(N5CCOCC5)oc34)c3sc4ccccc4c23)CC1
active: [1] 2.35 µM | [2] 1.18 µM | [4] 0.526 µM | [5] 0.187 µM | [6] 5.9 µM | [7] 7.43 µM | [8] 1.48 µM

COc1cc2c(NC3CCN(C(C)C)CC3)nc(C3CCCCC3)nc2cc1OCCCN1CCCC1
active: [1] 6.62 µM | [2] 2.35 µM | [9] 6.62 µM | [4] 7.43 µM | [5] 5.26 µM | [6] 7.43 µM | [7] 4.18 µM | [8] 6.62 µM

CNc1nccc(-c2cccnc2Oc2cc(C(=O)Nc3cccc(C(F)(F)F)c3)ccc2C)n1
active: [1] 10.5 µM | [2] 9.35 µM | [9] 18.7 µM | [5] 5.26 µM | [7] 18.7 µM | [8] 20.9 µM

O=C(CCCCCCC(=O)Nc1ccc([C@H]2O[C@@H](CSc3nc(-c4ccccc4)c(-c4ccccc4)o3)C[C@@H](c3ccc(CO)cc3)O2)cc1)NO
inactive: [1]
active: [2] 6.62 µM | [3] 23.5 µM | [4] 14.8 µM | [5] 9.35 µM | [6] 18.7 µM | [7] 9.35 µM | [8] 16.6 µM

COCCOc1ccc2c(c1)ncn2-c1ccc2cccc(N3CCC(N)CC3)c2n1
active: [1] 0.0372 µM | [2] 0.0743 µM | [9] 23.5 µM | [5] 1.66 µM | [6] 2.64 µM | [7] 3.72 µM | [8] 1.66 µM

Cc1c(NC(=O)OC[C@@H]2COCCN2)cn2ncnc(Nc3ccc4c(cnn4Cc4cccc(F)c4)c3)c12
inactive: [6]
active: [1] 18.7 µM | [2] 1.87 µM | [5] 18.7 µM

COC(=O)C1=C(C)NC(C)=C(C(=O)OCCN2CCN(C(c3ccccc3)c3ccccc3)CC2)C1c1cccc([N+](=O)[O-])c1 (centres undefined)
inactive: [1] | [2] | [9] | [5] | [8]

O=c1[nH]nc(Sc2ncc([N+](=O)[O-])s2)n1-c1ccc2c(c1)OCCO2
active: [1] 7.43 µM | [2] 2.09 µM | [9] 2.96 µM | [4] 1.48 µM | [5] 0.833 µM | [6] 3.72 µM | [8] 1.32 µM

CN1CCN(c2cc(C(=O)Nc3ccc4c(c3)-c3c(c(C(N)=O)nn3-c3ccc(F)cc3)CC4)c(Cl)cn2)CC1
active: [1] 20.9 µM | [2] 2.96 µM | [3] 10.5 µM | [4] 26.4 µM | [5] 0.743 µM | [6] 26.4 µM | [8] 20.9 µM

CN(c1ncccc1CNc1nc(Nc2ccc3c(c2)CC(=O)N3)ncc1C(F)(F)F)S(C)(=O)=O
active: [1] 8.33 µM | [2] 3.32 µM | [3] 7.43 µM | [4] 4.18 µM | [5] 2.96 µM | [6] 13.2 µM | [7] 6.62 µM

O=C(C=Cc1c(C(=O)O)[nH]c2cc(Cl)cc(Cl)c12)Nc1ccccc1
inactive: [1] | [2] | [3] | [5] | [6] | [7]

COc1ccc(C(=O)CC2(O)C(=O)Nc3c(Cl)ccc(Cl)c32)cc1 (centres undefined)
active: [1] 1.32 µM | [3] 2.96 µM | [5] 18.7 µM | [8] 5.26 µM

CCN1CCN(Cc2ccc(-c3cc4c(N[C@H](C)c5ccccc5)ncnc4[nH]3)cc2)CC1
active: [1] 0.0469 µM | [3] 0.935 µM | [9] 18.7 µM

C[C@@H](Oc1cc(-c2cnn(C3CCNCC3)c2)cnc1N)c1c(Cl)ccc(F)c1Cl
active: [1] 6.62 µM | [10] 8.33 µM | [9] 9.35 µM | [4] 13.2 µM | [5] 3.32 µM | [7] 18.7 µM

CNC(=O)c1ccc(N2C(=S)N(c3cnc(C#N)c(C(F)(F)F)c3)C(=O)C23CCC3)cc1F
active: [1] 2.96 µM | [2] 2.35 µM | [5] 0.332 µM | [7] 0.132 µM | [8] 1.05 µM

O=C(NCCS(=O)(=O)c1ccc(C(F)(F)F)cn1)c1ccc(Cl)cc1
inactive: [1] | [9] | [4] | [5] | [6]

Cc1nc2ccc(CN(C)c3ccc(C(=O)N[C@@H](CCC(=O)O)C(=O)O)s3)cc2c(=O)[nH]1
active: [1] 0.0662 µM | [3] 9.35 µM | [9] 5.9 µM | [7] 20.9 µM
inactive: [6]

N#Cc1c(O)c2c(-c3ccc(-c4ccccc4O)cc3)csc2[nH]c1=O
inactive: [1] | [3] | [4] | [5] | [8]
active: [7] 16.6 µM

C=C1C(=CC=C2CCC[C@]3(C)[C@@H]([C@H](C)C=C[C@H](C)C(C)C)CC[C@@H]23)C[C@@H](O)C[C@@H]1O
active: [1] 0.662 µM | [10] 0.0526 µM | [3] 2.35 µM | [9] 5.9 µM | [4] 7.43 µM | [5] 0.935 µM | [7] 0.0833 µM | [8] 1.66 µM

CC1(C)OC2=C(C(=O)c3ccccc3C2=O)[C@H](NCc2ccccc2)[C@H]1O
active: [1] 1.48 µM | [10] 1.05 µM | [3] 5.26 µM | [9] 2.09 µM | [4] 2.96 µM | [5] 2.35 µM | [6] 4.18 µM | [7] 2.09 µM | [8] 4.18 µM

COc1cc(OC2CCN(C)CC2)ccc1Nc1ncc2c(n1)n(C1CCCC1)c(=O)n2C
active: [1] 7.43 µM | [2] 7.43 µM | [5] 6.62 µM | [8] 18.7 µM

Nc1ccc(S(=O)(=O)Nc2ncccn2)cc1
inactive: [1] | [3] | [4] | [7] | [8]

O=C(O)c1ccc2c(c1)nc(Nc1cccc(Cl)c1)c1ccncc12
active: [1] 5.26 µM | [10] 3.32 µM | [9] 14.8 µM | [4] 10.5 µM | [5] 3.72 µM | [6] 18.7 µM | [7] 6.62 µM

C[C@]12CC[C@H](O)CC1=CCC1C2CC[C@]2(C)C(n3cnc4ccccc43)=CCC12 (some centres undefined)
inactive: [1] | [2] | [6] | [7]

COc1cccc(-c2ccc(NC(=O)C3=C(C(=O)O)CCC3)c(F)c2)c1
inactive: [6]
active: [1] 2.96 µM | [9] 20.9 µM | [5] 20.9 µM | [7] 3.72 µM | [8] 23.5 µM

CN(C1CCc2c(c3ccccc3n2CC(=O)O)C1)S(=O)(=O)c1ccc(F)cc1 (centres undefined)
inactive: [3] | [4] | [5] | [6]
active: [1] 5.26 µM | [10] 0.418 µM

CC(C)Nc1cc(C(F)(F)F)cc2nc(NC(=O)c3cccnc3)nn12
active: [9] 1.87 µM
inactive: [1] | [4] | [5] | [6] | [8]

Cn1c(CNc2ccc(C(=N)N)cc2)nc2cc(C(=O)N(CCC(=O)O)c3ccccn3)ccc21
inactive: [1] | [3] | [4] | [8]
active: [7] 14.4 µM
